In PMC7862700, “An all-to-all approach to the identification of sequence-specific readers for epigenetic DNA modifications on cytosine” one finds binding signal data, which are given here for four sequences.

Assay in all cases: DAPPL (digital affinity profiling via proximity ligation, sequencing); 10 mM Tris-HCl pH 7.5, 50 mM NaCl, 1 mM DTT, 4% glycerol, room temperature, 30 min; GST-TFs on glutathione beads, 16-mer random dsDNA library, 0.1% formaldehyde crosslink after washing; high values mean tight binding
In one assay the target is T1, GABPA (Homo sapiens, UniProt Q06546 1-454).
T1 sequence: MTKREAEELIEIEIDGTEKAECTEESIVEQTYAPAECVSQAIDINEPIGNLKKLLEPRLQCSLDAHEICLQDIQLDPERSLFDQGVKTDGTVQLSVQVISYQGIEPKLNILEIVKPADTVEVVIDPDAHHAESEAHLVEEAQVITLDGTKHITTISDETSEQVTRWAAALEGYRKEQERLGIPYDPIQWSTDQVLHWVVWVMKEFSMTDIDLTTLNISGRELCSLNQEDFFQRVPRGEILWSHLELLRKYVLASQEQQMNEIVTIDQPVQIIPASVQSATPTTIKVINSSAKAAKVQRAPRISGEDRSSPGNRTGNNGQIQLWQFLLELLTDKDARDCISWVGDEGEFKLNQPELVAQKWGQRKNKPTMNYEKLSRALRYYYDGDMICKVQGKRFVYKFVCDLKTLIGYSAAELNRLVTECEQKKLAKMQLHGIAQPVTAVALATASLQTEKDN
The following applies: protein: recombinant; tags: N-terminal GST; dsDNA, one strand shown. Put shortly: (§1)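 Human transcription factors were made in yeast as GST fusions, captured on glutathione beads and barcoded with DNA. With a tag-only sample included, the pool was incubated with 200 nmole of a random double-stranded 16-mer DNA library in Tris/NaCl/DTT/glycerol buffer at room temperature for 30 min, then crosslinked with 0.1% formaldehyde after washing, ligated by proximity, amplified and sequenced. For binding signal, each hexamer's read frequency for a factor is divided by its frequency for the tag-only sample.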

The next assay deals with HSF1 (Homo sapiens, UniProt Q00613 1-529). The following applies: protein: recombinant; tags: N-terminal GST; chain copies: 3; dsDNA, one strand shown. Put shortly:
as §1

A further assay concerns the target T2, ELK4 (Homo sapiens, UniProt P28324-2 1-405).
T2 sequence: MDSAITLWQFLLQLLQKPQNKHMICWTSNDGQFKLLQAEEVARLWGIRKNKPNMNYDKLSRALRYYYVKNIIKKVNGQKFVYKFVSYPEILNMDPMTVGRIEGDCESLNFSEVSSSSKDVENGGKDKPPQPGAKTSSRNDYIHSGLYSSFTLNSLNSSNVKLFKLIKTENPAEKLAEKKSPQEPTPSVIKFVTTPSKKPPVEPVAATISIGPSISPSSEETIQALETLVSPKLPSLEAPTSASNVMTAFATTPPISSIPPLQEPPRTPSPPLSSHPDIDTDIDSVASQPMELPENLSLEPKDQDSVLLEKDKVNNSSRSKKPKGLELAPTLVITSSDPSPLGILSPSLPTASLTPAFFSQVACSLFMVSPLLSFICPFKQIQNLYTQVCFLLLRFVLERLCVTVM
Particulars: protein: recombinant; tags: N-terminal GST; dsDNA, one strand shown. In a few lines: as §1

The target in the next assay is CRX (Homo sapiens, UniProt O43186 1-299). Particulars: protein: recombinant; tags: N-terminal GST; dsDNA, one strand shown. Put shortly: as §1
Another assay concerns the target T3, ETV2 (Homo sapiens, UniProt O00321 1-342).
T3 sequence: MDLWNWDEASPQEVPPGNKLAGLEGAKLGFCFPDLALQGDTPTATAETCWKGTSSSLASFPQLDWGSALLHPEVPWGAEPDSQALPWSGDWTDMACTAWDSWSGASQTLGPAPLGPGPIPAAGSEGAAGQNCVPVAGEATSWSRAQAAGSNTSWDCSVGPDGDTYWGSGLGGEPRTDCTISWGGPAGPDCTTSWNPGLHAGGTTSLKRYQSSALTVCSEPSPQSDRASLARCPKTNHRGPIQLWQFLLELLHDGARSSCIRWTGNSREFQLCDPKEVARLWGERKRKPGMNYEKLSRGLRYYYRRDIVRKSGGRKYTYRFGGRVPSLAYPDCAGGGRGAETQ
Particulars: protein: recombinant; tags: N-terminal GST; dsDNA, one strand shown. In a few lines:
as §1

The target in another assay is T4, ERF (Homo sapiens, UniProt P50548 1-548).
T4 sequence: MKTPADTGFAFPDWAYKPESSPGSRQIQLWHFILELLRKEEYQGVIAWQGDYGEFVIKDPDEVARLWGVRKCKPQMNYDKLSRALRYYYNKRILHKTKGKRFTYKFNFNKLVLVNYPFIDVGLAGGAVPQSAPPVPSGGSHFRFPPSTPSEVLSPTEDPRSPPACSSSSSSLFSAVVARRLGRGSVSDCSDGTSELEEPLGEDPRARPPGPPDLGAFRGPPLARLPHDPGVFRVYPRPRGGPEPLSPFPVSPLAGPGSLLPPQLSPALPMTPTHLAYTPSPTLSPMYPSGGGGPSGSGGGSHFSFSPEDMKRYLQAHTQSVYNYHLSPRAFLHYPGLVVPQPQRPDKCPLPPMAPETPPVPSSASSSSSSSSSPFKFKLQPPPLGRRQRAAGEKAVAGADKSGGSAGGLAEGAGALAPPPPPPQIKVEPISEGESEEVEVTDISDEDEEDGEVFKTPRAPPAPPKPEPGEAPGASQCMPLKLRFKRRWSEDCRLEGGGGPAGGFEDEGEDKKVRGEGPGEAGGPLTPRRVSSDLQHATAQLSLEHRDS
Particulars: protein: recombinant; tags: N-terminal GST; dsDNA, one strand shown. Put shortly:
as §1

The target of another assay is T5, ETS2 (Homo sapiens, UniProt P15036 1-469).
T5 sequence: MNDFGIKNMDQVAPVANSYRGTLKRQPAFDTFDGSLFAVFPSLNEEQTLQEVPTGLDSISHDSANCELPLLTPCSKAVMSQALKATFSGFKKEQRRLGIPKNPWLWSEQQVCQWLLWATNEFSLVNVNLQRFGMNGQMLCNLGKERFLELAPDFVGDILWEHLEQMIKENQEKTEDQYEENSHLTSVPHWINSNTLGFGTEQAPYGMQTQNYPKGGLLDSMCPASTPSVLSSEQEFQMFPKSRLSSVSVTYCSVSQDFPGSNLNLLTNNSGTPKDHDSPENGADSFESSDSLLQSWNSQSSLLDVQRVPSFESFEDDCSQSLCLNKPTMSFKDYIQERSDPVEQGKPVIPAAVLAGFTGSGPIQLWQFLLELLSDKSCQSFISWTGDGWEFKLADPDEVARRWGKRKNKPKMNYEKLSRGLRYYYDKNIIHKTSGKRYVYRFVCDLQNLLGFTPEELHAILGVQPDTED
The following applies: protein: recombinant; tags: N-terminal GST; dsDNA, one strand shown. Put shortly: as §1

The target of another assay is T6, ETV7 (Homo sapiens, UniProt Q9Y603 1-341).
T6 sequence: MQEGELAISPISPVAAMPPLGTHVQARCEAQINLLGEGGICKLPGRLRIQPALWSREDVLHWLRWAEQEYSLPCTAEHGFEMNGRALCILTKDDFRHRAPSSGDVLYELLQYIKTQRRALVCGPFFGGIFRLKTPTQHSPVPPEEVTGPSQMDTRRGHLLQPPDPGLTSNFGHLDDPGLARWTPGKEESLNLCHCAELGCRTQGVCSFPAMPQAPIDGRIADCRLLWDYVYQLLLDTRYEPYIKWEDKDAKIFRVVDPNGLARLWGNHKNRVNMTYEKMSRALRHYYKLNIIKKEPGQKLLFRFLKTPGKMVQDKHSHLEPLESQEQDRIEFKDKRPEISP
Particulars: protein: recombinant; tags: N-terminal GST; dsDNA, one strand shown. Put shortly: as §1

In another assay the target is ELF4 (Homo sapiens, UniProt Q99607 1-663). The following applies: protein: recombinant; tags: N-terminal GST; dsDNA, one strand shown. Put shortly: as §1
The next assay deals with T7, ETV3L (Homo sapiens, UniProt Q6ZN32 1-361).
T7 sequence: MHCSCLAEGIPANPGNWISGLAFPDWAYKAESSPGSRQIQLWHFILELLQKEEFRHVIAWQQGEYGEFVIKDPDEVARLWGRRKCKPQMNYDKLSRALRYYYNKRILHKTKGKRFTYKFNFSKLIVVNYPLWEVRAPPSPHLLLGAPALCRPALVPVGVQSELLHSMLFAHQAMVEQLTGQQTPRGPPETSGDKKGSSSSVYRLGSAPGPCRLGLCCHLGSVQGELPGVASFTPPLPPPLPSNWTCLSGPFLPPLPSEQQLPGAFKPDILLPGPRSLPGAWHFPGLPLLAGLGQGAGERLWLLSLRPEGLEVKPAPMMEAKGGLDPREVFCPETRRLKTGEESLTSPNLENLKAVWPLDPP
The following applies: protein: recombinant; tags: N-terminal GST; dsDNA, one strand shown. Put shortly:
as §1

Sequence of HSF1 (Q00613 whole entry): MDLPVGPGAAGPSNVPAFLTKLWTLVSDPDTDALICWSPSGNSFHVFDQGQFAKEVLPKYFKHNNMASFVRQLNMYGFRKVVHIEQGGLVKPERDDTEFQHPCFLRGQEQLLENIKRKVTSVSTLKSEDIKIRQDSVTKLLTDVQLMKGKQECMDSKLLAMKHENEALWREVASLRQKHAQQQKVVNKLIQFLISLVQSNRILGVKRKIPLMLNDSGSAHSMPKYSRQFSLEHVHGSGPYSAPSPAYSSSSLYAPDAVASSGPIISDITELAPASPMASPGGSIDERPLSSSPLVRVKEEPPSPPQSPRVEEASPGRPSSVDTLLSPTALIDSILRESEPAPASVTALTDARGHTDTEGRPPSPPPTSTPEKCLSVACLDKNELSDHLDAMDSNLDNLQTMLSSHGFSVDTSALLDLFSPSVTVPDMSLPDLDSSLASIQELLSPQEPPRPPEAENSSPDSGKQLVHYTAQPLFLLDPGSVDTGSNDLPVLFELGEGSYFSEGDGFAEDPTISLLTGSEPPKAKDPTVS
Sequence of ELF4 (Q99607 whole entry): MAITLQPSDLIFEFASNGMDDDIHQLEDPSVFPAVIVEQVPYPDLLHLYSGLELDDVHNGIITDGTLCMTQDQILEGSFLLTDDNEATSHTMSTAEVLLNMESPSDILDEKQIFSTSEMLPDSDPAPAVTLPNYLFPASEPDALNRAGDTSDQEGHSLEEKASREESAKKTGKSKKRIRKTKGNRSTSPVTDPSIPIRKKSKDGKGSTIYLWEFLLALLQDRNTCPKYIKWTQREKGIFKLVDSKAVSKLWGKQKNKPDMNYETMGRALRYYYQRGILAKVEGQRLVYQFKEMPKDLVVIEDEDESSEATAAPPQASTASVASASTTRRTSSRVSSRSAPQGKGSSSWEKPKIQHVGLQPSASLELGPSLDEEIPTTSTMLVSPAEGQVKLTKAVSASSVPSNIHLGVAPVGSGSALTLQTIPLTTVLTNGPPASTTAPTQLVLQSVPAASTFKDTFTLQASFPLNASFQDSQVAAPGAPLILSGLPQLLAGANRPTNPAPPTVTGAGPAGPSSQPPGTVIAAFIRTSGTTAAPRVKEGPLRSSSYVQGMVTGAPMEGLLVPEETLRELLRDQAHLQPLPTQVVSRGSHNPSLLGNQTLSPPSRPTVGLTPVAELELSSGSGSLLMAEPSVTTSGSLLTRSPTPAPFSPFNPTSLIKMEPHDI
Sequence of CRX (O43186 whole entry): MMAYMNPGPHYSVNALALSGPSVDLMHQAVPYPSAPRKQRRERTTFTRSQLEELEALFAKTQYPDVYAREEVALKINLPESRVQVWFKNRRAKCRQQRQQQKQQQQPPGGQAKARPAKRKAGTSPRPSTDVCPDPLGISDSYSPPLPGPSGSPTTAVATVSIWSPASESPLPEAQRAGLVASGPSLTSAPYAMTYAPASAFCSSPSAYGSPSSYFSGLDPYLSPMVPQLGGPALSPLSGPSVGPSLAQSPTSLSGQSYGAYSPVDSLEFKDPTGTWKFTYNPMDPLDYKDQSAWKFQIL

Turning to ATCAGA, the binding signal is 1.11 fold enrichment (6-mer frequency, TF over GST control) in the assay with GABPA; 1.09 fold enrichment (6-mer frequency, TF over GST control) with HSF1; 1.05 fold enrichment (6-mer frequency, TF over GST control) in the assay with ELK4; 1.25 fold enrichment (6-mer frequency, TF over GST control) in the assay with CRX.

On to GCCTAG, for which the binding signal is 1.02 fold enrichment (6-mer frequency, TF over GST control) with GABPA; 1.21 fold enrichment (6-mer frequency, TF over GST control) with HSF1; 1.03 fold enrichment (6-mer frequency, TF over GST control) in the assay with ELK4; 1.08 fold enrichment (6-mer frequency, TF over GST control) in the assay with ETV2; 1.06 fold enrichment (6-mer frequency, TF over GST control) with ERF; 1 fold enrichment (6-mer frequency, TF over GST control) with ETS2. In the assay with ETV7, the binding signal is 1 fold enrichment (6-mer frequency, TF over GST control).

For the sequence ACGAAG, the binding signal is 1.06 fold enrichment (6-mer frequency, TF over GST control) in the assay with HSF1; 1.01 fold enrichment (6-mer frequency, TF over GST control) with ELF4; 1.02 fold enrichment (6-mer frequency, TF over GST control) with ERF; 1 fold enrichment (6-mer frequency, TF over GST control) in the assay with ETV3L; 1.07 fold enrichment (6-mer frequency, TF over GST control) with ETV7.

On to ATCGCG, for which the binding signal in the assay with HSF1 is 1.09 fold enrichment (6-mer frequency, TF over GST control); in the assay with ELF4, 1 fold enrichment (6-mer frequency, TF over GST control); with ELK4 it was 1 fold enrichment (6-mer frequency, TF over GST control); with ETV7 it was 1.05 fold enrichment (6-mer frequency, TF over GST control).
